Experimental data as given in PubChem BioAssay (EPA / NIEHS).
Several values for one entry are separate records, joined by “and”; a condition that tells them apart may be missing. Equal values may be shown once. Inconclusive results are not listed. Some compounds were tested as several samples or in several runs, with calls that do not always agree. Activity calls are given as the source filed them. The calls were made as follows: active = hit-call score of the fitted dose curve at least 0.9, where 1 is the maximum; inconclusive = response in the unintended direction; inactive = score below 0.9.

Assay: TOX21_p53_BLA_p3_viability: Viability Assessment in the Tox21 HCT-116 p53 Agonism Beta-lactamase Assay, Phase 3 (AID 2283593);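 also: cells exposed to compound for 16 h before reading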
Description: TOX21_p53_BLA_p3 is a cell-based, single-readout assay that uses HCT116, a human intestinal cell line, […] in a 1536-well plate.TOX21_p53_BLA_p3_viability is an assay readout measuring cellular ATP content and detected with CellTiter-Glo Luciferase-coupled ATP quantitation.TOX21_p53_BLA_p3_viability used a type of viability reporter where loss-of-signal activity can be used to understand changes in the cell viability. Furthermore, this assay endpoint can be referred to as a secondary readout, because this assay has produced multiple assay endpoints where this one serves a viability function. To generalize the intended target to other relatable targets, this assay endpoint is annotated to the cell cycle intended target family, where the subfamily is cytotoxicity.
Thawing Method: Place 14 mL of pre-warmed thaw medium into a 15 mL of conical tub. Remove the vial of cells to be thawed from liquid nitrogen and thaw rapidly by placing at 37C in a water bath with gentle agitation for 1-2 minutes. Decontaminate the vial by wiping with 70% ethanol before opening in a biological safety cabinet. Transfer the vial contents drop-wise into 14 mL of thaw medium in a sterile 15-mL conical tub. Centrifuge cells at 900 rpm for 4 minutes and resuspend in thaw medium. Transfer contents to the T75 tissue culture flask containing Thaw Medium and place flask in a humidified 37C/5% CO2 incubator. Switch to growth medium at first passage.Propagation Method: Aspirate medium, rinse once in DPBS, add 0.25% Trypsin/EDTA and swirl to coat the cell evenly. Add an equal volume of Growth Medium to inactivate Trypsin after 2-3 minutes incubation at 37C. Centrifuge cells at 900 rpm for 4 minutes and resuspend in growth medium. Cell should be passage or fed at least twice a week.Assay Protocol: Harvest cells from culture in growth medium and resuspend in assay medium. 2.2 Dispense 4000 cells/5 uL/well into 1536-well black/clear bottom plates using a Multidrop dispenser. After the cells were incubated at 37C for 5 hours, 23 nL of compounds dissolved in DMSO were transferred to the assay plate by a PinTool resulting in a 217-fold dilution. Incubate the plates for 16 hours at 37C, 5% CO2. Add 1 uL of 6X LiveBLAzer FRET B/G (CCF4-AM) Substrate Mixture to each well using a BioRAPTR dispenser and incubate the plates at room temperature for 2 hours. Measure fluorescence intensity at 460 and 530 nm emission and 405 nm excitation by an Envision detector. Data is expressed as the ratio of 460nm/530nm emissions. Add 4 uL of Cell-titer Glo to each well using BioRAPTR and incubate the plates at room temperature for […]. For cell viability readout that measures cytotoxicity, 4 ul/well of CellTiter-Glo reagent was added into the assay plates using a Flying Reagent Dispenser. After 30 min incubation at room temperature, the luminescence intensity in the plates was measured using a ViewLux plate reader.

Compound	outcome	AC50
O=C1c2ccccc2C(=O)N1CCc1noc(-c2ccc(CN3CCCCCC3)s2)n1	inactive	–
CCCCCCCCCCCCO	inactive	–
Cc1cccc2ccccc12	inactive	–
O=C1O[C@H]([C@@H](O)CO)C(O)=C1O	inactive	–
O=C=NCCCCCCN=C=O	inactive	–
CCN(CC)C(=O)c1cc(S(=O)(=O)Cc2ccccc2)c(N2CCC(c3ccccc3)CC2)cc1N(CC)CCN(C)C	inactive	30.3 µM (active)
Cc1ccc2oc(CN(Cc3ccccc3)C(=O)Nc3c(F)cc(F)cc3F)c(-c3ccc(Cl)cc3)c2c1	inactive	–
CCN(Cc1cccnc1)C(=O)c1cccc(Cl)c1[C@]1(C)C(=O)N(Cc2ccc(OC)cc2OC)c2ccc(Cl)cc21	inactive	–
Cc1cc(F)ccc1-c1cc(N2CC[C@@H](O)[C@H]2CO)ncc1N(C)C(=O)C(C)(C)c1cc(C(F)(F)F)cc(C(F)(F)F)c1	–	30.7 µM (active)
CCCCOC(=O)c1ccc(O)cc1	inactive	–
CC/C(=C(/CC)c1ccc(O)cc1)c1ccc(O)cc1	inactive	–
CCCCCCCCCCCC[N+](C)(C)C	inactive	85.3 µM (active)
CN(C)C(=O)C1(N2CCCCC2)CCN(CC[C@@]2(c3ccc(Cl)c(Cl)c3)CN(C(=O)c3ccccc3)CCO2)CC1	–	70.5 µM (active)
Oc1ccccc1	inactive	–
CC(C)(C)c1csc(-c2cc3cc(OCc4ccccc4CC(=O)O)ccc3o2)n1	–	46.1 µM (active)
CC(C)(C)c1cc(/C=C2\SC(N)=NC2=O)cc(C(C)(C)C)c1O	inactive	–
CC[C@H](NC(=O)c1cc(F)ccc1NS(=O)(=O)c1cccc2cccnc12)c1ccccc1	inactive	–
CC(C)(c1cc(Br)c(O)c(Br)c1)c1cc(Br)c(O)c(Br)c1	–	55.7 µM (active) and 52.9 µM (active) and 46 µM (active)

Compound	outcome	AC50
c1ccc2n[nH]nc2c1	inactive	–
O=c1c(-c2ccc(O)cc2)coc2cc(O)cc(O)c12	inactive	–
COc1cc(C(=O)NC2CCN(C)CC2)ccc1Nc1ncc2c(n1)N(C1CCCC1)CC(F)(F)C(=O)N2C	–	55.2 µM (active)
CO[C@H]1/C=C/O[C@@]2(C)Oc3c(C)c(O)c4c(O)c(c(/C=N/N5CCN(C)CC5)c(O)c4c3C2=O)NC(=O)/C(C)=C\C=C\[C@H](C)[C@H](O)[C@@H](C)[C@@H](O)[C@@H](C)[C@H](OC(C)=O)[C@@H]1C	inactive	–
CCN(Cc1cccc(S(=O)(=O)O)c1)c1ccc(C(=C2C=CC(=[N+](CC)Cc3cccc(S(=O)(=O)O)c3)C=C2)c2ccccc2S(=O)(=O)[O-])cc1	inactive	–
Clc1ccccc1C(c1ccccc1)(c1ccccc1)n1ccnc1	inactive	81.9 µM (active)
Cc1oc2c(NC(=O)c3c(Cl)cccc3Cl)cccc2c1C(C)(C)O	inactive	–
O=C(O)Cn1c(=O)n(Cc2ccc(Br)cc2F)c(=O)c2ccc(Cl)cc21	inactive	–
CC(=O)N1CCN(c2ccc(OC[C@H]3CO[C@](Cn4ccnc4)(c4ccc(Cl)cc4Cl)O3)cc2)CC1	inactive	46.1 µM (active)
CN(C[C@@H](CC[N+]12CCC(C3CCCCC3)(CC1)CC2)c1ccc(Cl)c(Cl)c1)C(=O)c1cc(C(F)(F)F)cc(C(F)(F)F)c1	–	58.7 µM (active)
CCCCCc1ccc(N)cc1	inactive	–
CCO[Si](CCCNC(N)=O)(OCC)OCC	inactive	–
O=C(O)Cc1cc(I)c(Oc2ccc(O)c(I)c2)c(I)c1	inactive	15.9 µM (active)
CCCCCCCCCCCO	inactive	–
CN1C(=O)N(c2ccccc2Br)Cc2cnc(Nc3ccc4c(c3)OCC(CO)O4)nc21 (stereo unspecified)	inactive	–
Cc1occc1C(=O)Nc1ccc(C(=O)N2CCC(F)(F)/C(=C\C(=O)N3CCC(N4CCCCC4)CC3)c3ccccc32)cc1	inactive	–
O=CCCCC=O	inactive	83.5 µM (active) and 84.6 µM (active)
